Test [1] in a line: ATG_XTT_Cytotoxicity: Cytotoxicity Assessment in the Attagene TRANS-FACTORIAL HepG2 Assay (AID 2283584).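 As to AC50: XTT signal for cell number as viability in transfected HepG2 cells; cells exposed to compound for 24 h before reading; active means loss of viability signal versus DMSO baseline.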 An outline of the steps:
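Transfect HepG2 with GAL4-UAS reporter units, dose compound, incubate 24 h, then measure viable cell number by XTT. Fit concentration response against DMSO baseline.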

A short description of test [2]: TOX21_p53_BLA_p2_viability: Viability Assessment in the Tox21 HCT-116 p53 Agonism Beta-lactamase Assay, Phase 2 (AID 2283591).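 Also: actives lower the ATP signal meaning cytotoxicity.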 An outline of the steps:
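HCT116 p53-bla cells, 4000/well, dosed after 5 h plating (217-fold dilution of DMSO stocks) and incubated 16 h at 37C. Viability taken as cellular ATP by CellTiter-Glo luminescence after 30 min RT; signal loss marks cytotoxicity.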

For test [3], the target named is Cellular tumor antigen p53 (Homo sapiens) (UniProt P04637). The experiment in a line: TOX21_p53_BLA_p5_ratio: Tox21 HCT-116 p53 Agonism Beta-lactamase Assay, Ratio, Phase 5 (AID 2283599). In outline: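 HCT-116 p53-bla cells (4000/well) plated 5 h, dosed with compound (217-fold DMSO dilution) for 16 h at 37 C; CCF4-AM substrate 2 h at room temperature. Activity is the 460/530 nm emission ratio (405 nm excitation), fitted in gain-of-signal direction versus DMSO.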
Cellular tumor antigen p53 (Homo sapiens), sequence (P04637 whole entry, looked up): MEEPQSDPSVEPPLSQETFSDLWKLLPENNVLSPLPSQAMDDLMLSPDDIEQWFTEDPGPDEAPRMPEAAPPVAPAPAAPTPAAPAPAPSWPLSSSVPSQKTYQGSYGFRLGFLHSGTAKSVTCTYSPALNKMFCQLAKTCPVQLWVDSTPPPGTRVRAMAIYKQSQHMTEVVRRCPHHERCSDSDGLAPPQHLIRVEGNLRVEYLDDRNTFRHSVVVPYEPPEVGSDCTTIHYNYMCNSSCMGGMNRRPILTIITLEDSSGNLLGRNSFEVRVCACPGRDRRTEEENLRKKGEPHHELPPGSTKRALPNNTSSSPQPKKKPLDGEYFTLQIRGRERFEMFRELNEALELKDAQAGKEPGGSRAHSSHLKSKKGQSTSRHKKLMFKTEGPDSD

Test [4] has the same target. Nature of the test: TOX21_p53_BLA_p4_ratio: Tox21 HCT-116 p53 Agonism Beta-lactamase Assay, Ratio, Phase 4 (AID 2283601). In outline:
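HCT-116 p53 beta-lactamase reporter cells (4000/well) preincubated 5 h, then compound (217-fold dilution of DMSO stock) for 16 h at 37C. CCF4-AM substrate added 2 h at room temperature; 460/530 nm emission ratio fitted upward versus DMSO.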

Test [5] can be described thus: TOX21_p53_BLA_p3_viability: Viability Assessment in the Tox21 HCT-116 p53 Agonism Beta-lactamase Assay, Phase 3 (AID 2283593).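 Also: cells exposed to compound for 16 h before reading.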 An outline of the steps: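 HCT116 cells, 4000/well, dosed 5 h after plating by pin transfer (217-fold dilution from DMSO stock) and incubated 16 h at 37C, 5% CO2. Viability read as ATP luminescence with CellTiter-Glo after 30 min at room temperature.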

The nature of test [6]: TOX21_p53_BLA_p4_viability: Viability Assessment in the Tox21 HCT-116 p53 Agonism Beta-lactamase Assay, Phase 4 (AID 2283597).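 Also: hits lower the luminescence signal meaning cytotoxicity.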 An outline of the steps:
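Compound exposure of HCT116 cells lasts 16 h at 37C, 5% CO2, with DMSO stocks diluted 217-fold. Cellular ATP is then quantified by CellTiter-Glo luminescence after 30 min at room temperature.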

The target of test [7] is Cellular tumor antigen p53 (Homo sapiens) (UniProt P04637). Nature of the test: TOX21_p53_BLA_p2_ratio: Tox21 HCT-116 p53 Agonism Beta-lactamase Assay, Ratio, Phase 2 (AID 2283592). An outline of the steps: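 An inducible beta-lactamase reporter in HCT116 cells signals p53 pathway activation. After 16 h chemical exposure at 37C, cells load CCF4-AM substrate for 2 h at room temperature; activity is the cleaved/uncleaved emission ratio relative to DMSO.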

Test [8] in a line: TOX21_p53_BLA_p5_viability: Viability Assessment in the Tox21 HCT-116 p53 Agonism Beta-lactamase Assay, Phase 5 (AID 2283600). An outline of the steps:
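Counter-readout for cytotoxicity: ATP-dependent luminescence from CellTiter-Glo, read in the beta-lactamase wells after 30 min at RT, following a 16 h compound exposure at 37C.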

For test [9], the target named is Cellular tumor antigen p53 (Homo sapiens) (UniProt P04637). The experiment in a line: TOX21_p53_BLA_p3_ratio: Tox21 HCT-116 p53 Agonism Beta-lactamase Assay, Ratio, Phase 3 (AID 2283596). In outline:
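HCT116 p53-bla cells (4000/well) given compound in DMSO (217-fold dilution) after 5 h, incubated 16 h at 37C. CCF4-AM substrate 2 h at room temperature; 460/530 nm emission ratio, gain fitted against DMSO.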

Results filed as inconclusive are left out. Activity calls are given as the source filed them. The calls were made as follows: active = hit-call score of the fitted dose curve at least 0.9, where 1 is the maximum; inconclusive = response in the unintended direction; inactive = score below 0.9.

By AC50 is commonly meant the midpoint of the concentration-response curve, whichever way the signal moves.

On to `CCOC(=O)COC(=O)c1ccccc1C(=O)OCC`, for which the compound was called inactive in test [1], in test [2], in test [3] and in test [4].

As to `C=C(C)CCCC(C)CCO` (stereo not given), the result in test [1], in [2], in test [5], in [6] and in test [3] was inactive.

For `OC[C@H]1O[C@@H](O[C@H]2[C@H](O)[C@@H](O)[C@H](O)O[C@@H]2CO)[C@H](O)[C@@H](O)[C@H]1O`, the compound was classed as inactive in [1], in test [2], in [7] and in test [8].

Regarding `c1coc(CNc2ncnc3nc[nH]c23)c1`, the result in test [1], in [2], in test [5], in test [6], in [3] and in test [8] was inactive. The result in test [4] was inactive.

On to `Cc1ccc(C(C)(C)O)cc1`, for which the outcome in test [1], in test [2], in test [7], in test [3], in test [8] and in test [4] was inactive.

As to `CCCCCCCCCCCCCCCCCC(=O)OCCCCCCCCCCCCCC(C)C`, the result in test [1], in test [2], in [7], in [6], in test [3] and in test [8] was inactive.

Regarding `CCCCCc1cccc(=O)o1`, the result in [1], in test [2], in test [5], in [9], in test [3] and in test [4] was inactive.

Regarding `c1ccc(Cc2ccccc2)cc1`, the compound was called inactive in test [1], in test [2], in [7], in test [9] and in test [8].

As for `O=S1(=O)CC=CC1`, the outcome in test [1], in test [7], in test [5], in [9], in test [3] and in [8] was inactive. Further, in test [4], the result was inactive.

On to `Cc1cccc(O)c1`, for which the compound was called inactive in test [1], in test [2], in [9], in [6], in test [3] and in test [8].

Regarding `CCCCCCCCCCCCOCCOS(=O)(=O)O`, the half-maximal activity concentration (AC50) was 154 µM (active) in [1] and 60.4 µM (active) in test [6]. For the same compound, the compound was called inactive in test [2], in [5], in test [3], in [8] and in test [4].

As for `C=C/C(C)=C/C/C=C(\C)CCC=C(C)C`, the call in test [1], in [2], in test [5], in test [9] and in test [8] was inactive.

With `S=c1[nH][nH]c(=S)s1`, the compound was called inactive in [1], in test [2], in test [7], in [3] and in test [4].

As for `Cc1cc(N)n(-c2ccccc2)n1`, the compound was called inactive in [1], in test [2], in [5] and in test [4].

As for `CCCCOCCOCCOCCO`, the result in [1], in test [2], in test [5], in [9], in test [6] and in test [3] was inactive. For the same compound, the outcome in [4] was inactive.

`N=C1N=C(N)c2ccccc21`: the compound was classed as inactive in test [1], in [8] and in [4]. Besides, the AC50 in test [7] is 28.4 µM (active); in test [5] it was 13.6 µM (active); in [9], 27.3 µM (active); in [3] it was 13.3 µM (active).

For the compound `O=C(O)c1cccc(Cl)n1`, the compound was classed as inactive in test [1], in test [2] and in [8].

Turning to `[Cu+]`, the result in test [1], in [2] and in test [8] was inactive.

In the case of `CCCCCCCCCO`, the result in [1], in [7], in test [5], in test [9], in [6] and in [8] was inactive.

In the case of `CCCCCCC(O)CCOC(C)=O` (stereo not given), the compound was classed as inactive in test [1], in test [7], in test [5], in [9], in [3] and in [8]. In test [4], the outcome was inactive.

As for `CC(C)Cc1ccccc1`, the outcome in test [1], in test [7], in test [5], in test [9], in test [6] and in test [3] was inactive. Further, the compound was classed as inactive in test [8] and in test [4].

Regarding `CCCCCCCOC(C)=O`, the result in test [1], in [2], in test [5] and in [4] was inactive.

`CC(C)COC(=O)c1ccccc1O`: the call in test [1], in [7], in test [5], in test [9], in test [6] and in test [3] was inactive. Besides, the compound was called inactive in [8] and in test [4].

Turning to `CCOC(=O)C(=O)OCC`, the outcome in test [1], in test [7], in [5], in test [9] and in test [3] was inactive.

As to `CCCCN(CCO)CCO`, the result in test [1], in [7], in test [5], in test [9] and in test [8] was inactive.

Take `CN(C)c1ccc(C=O)cc1`: the compound was classed as inactive in test [1], in test [7], in test [5], in [9], in [8] and in test [4].

For the compound `CC/C=C\CCOC(=O)C(C)C`, the compound was classed as inactive in test [1], in [7], in test [5], in test [6] and in test [3].

As for `C=CCOCC(O)CO` (stereo not given), the call in [1], in test [2], in test [5], in [9], in [3] and in test [4] was inactive.

On to `C=CCCCCCCCCC(=O)OCC`, for which the compound was called inactive in test [1], in [7], in test [5], in test [6], in test [3] and in [8]. Besides, the outcome in test [4] was inactive.

In the case of `CCCCCCCCCCCCN1CCOCC1`, the call in test [1], in test [7], in test [5], in test [9], in [3] and in [8] was inactive.

Take `O=S(=O)(O)CCCN1CCOCC1`: the outcome in test [1], in test [2], in test [6], in [3], in test [8] and in test [4] was inactive.

With `CC(=O)OC(C)(C)C1CC=C(C)CC1` (stereo not given), the call in [1], in [2], in test [9], in test [3], in [8] and in [4] was inactive.

`CCOc1ccc(NC(C)=O)cc1`: the result in [1], in test [7], in [5], in [9], in [6] and in [3] was inactive. Further, the compound was classed as inactive in [8] and in test [4].

For `CC1=CC(O)CC(C)(C)C1` (stereo not given), the call in test [1], in [2], in [7], in [8] and in test [4] was inactive.

For `CCCCN(CCCC)CCCCCCN(CCCC)CCCC`, the outcome in [1], in test [7], in test [5], in test [9], in [3] and in [4] was inactive.

With `O=C(OCc1ccccc1)c1ccccc1O`, the result in [1], in test [7], in [5], in test [9], in [6] and in test [3] was inactive. The call in test [8] and in test [4] was inactive.

For `C=C(C)C(=O)OCCN(C)C`, the compound was called inactive in [1], in [2], in [5], in test [9], in test [6] and in test [8].

Values taken from PubChem BioAssay (EPA / NIEHS).
